Source: PubChem BioAssay AID2283131 (EPA ToxCast)
Results filed as inconclusive are left out. Calls of active or inactive are those of the source. Rule for the calls: active = hit-call score of the fitted dose curve at least 0.9, where 1 is the maximum; inconclusive = response in the unintended direction; inactive = score below 0.9.

Target: human Bruton's Tyrosine Kinase (BTK), BTK (gene 695) (UniProt Q06187)
Test: NVS_ENZ_hBTK: NovaScreen (NVS) Enzymatic Assay for human Bruton's Tyrosine Kinase (BTK)
Method: NVS_ENZ_hBTK is a biochemical, single-readout assay that uses extracted gene-proteins in a cell-free assay. Measurements were taken 1 hour after chemical dosing in a 96-well plate.NVS_ENZ_hBTK is one of one assay component(s) measured or calculated from the NVS_ENZ_hBTK assay. It is designed to make measurements of enzyme activity, a form of enzyme reporter, as detected with fluorescence intensity signals by Fluorescence and electrophoretic mobility shift technology.Data from the assay component NVS_ENZ_hBTK was analyzed into 1 assay endpoint. This assay endpoint, NVS_ENZ_hBTK, was analyzed in the positive analysis fitting direction relative to DMSO as the negative control and baseline of activity. Using a type of enzyme reporter, loss-of-signal activity can be used to understand changes in the enzymatic activity as they relate to the gene BTK. Furthermore, this assay endpoint can be referred to as a primary readout, because this assay has produced multiple assay endpoints where this one serves a enzymatic activity function. To generalize the intended target to other relatable targets, this assay endpoint is annotated to the kinase intended target family, where the subfamily is non-receptor tyrosine kinase.
Binding assays used specific radioligands (tritiated, iodinated) with non-radioactive competitive displacement ligands in agonist or antagonist protocols (as indicated) and various reference compounds and inhibitors to titrate specific binding to receptors and transporters. Most enzyme assays (CYPs, kinases, phosphatases, proteases, HDACs) used recombinant protein and specific substrates (fluorescence mostly, some colorimetric and radioactive) and inhibitors, followed by a biochemical separation of substrate and product. All assays for the biochemical HTS were initially run in duplicate at a single concentration (10 uM for CYP450 assays and 25 uM for all others). […] Each assay was run with positive and negative controls, and concurrent controls on every plate. The follow-up (secondary) screen tested active chemical-pairs in concentration series, as well as a few additional assays not tested in the primary screen, some selected negative inactives, and several cases re-run in the concentration series for confirmatory purposes.

human Bruton's Tyrosine Kinase (BTK), BTK (gene 695), sequence (Q06187 whole entry, looked up): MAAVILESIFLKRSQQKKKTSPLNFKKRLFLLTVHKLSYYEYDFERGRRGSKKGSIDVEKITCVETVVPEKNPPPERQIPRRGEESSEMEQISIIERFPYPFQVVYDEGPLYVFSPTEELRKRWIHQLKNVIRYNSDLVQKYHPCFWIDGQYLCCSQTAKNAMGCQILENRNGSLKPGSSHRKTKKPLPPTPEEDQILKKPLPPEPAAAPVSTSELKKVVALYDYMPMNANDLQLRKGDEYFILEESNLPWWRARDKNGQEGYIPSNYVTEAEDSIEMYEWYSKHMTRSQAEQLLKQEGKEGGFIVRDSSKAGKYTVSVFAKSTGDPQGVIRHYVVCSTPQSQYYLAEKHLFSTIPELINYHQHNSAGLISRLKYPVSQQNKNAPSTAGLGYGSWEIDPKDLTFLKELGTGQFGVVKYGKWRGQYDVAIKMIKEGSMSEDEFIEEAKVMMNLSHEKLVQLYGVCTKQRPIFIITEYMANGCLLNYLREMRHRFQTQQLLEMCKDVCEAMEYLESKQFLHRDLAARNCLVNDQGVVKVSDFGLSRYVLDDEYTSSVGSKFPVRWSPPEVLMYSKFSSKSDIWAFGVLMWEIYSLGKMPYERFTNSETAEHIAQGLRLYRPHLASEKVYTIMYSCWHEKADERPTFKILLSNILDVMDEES

Structure (SMILES) | AC50 | outcome
O=S(=O)(O)C(F)(F)C(F)(F)C(F)(F)C(F)(F)C(F)(F)C(F)(F)C(F)(F)C(F)(F)F | 17.4 µM (active) | 
N#Cc1c(Cl)c(Cl)c(Cl)c(C#N)c1Cl |  | inactive
CCCOc1nn(C(=O)NS(=O)(=O)c2ccccc2C(=O)OC)c(=O)n1C |  | inactive
O=[N+]([O-])/N=C1\NCCN1Cc1ccc(Cl)nc1 |  | inactive
Cc1ccccc1CO[C@@H]1C[C@@]2(C(C)C)CC[C@]1(C)O2 |  | inactive
CNC(=O)Oc1cccc2c1OC(C)(C)O2 |  | inactive
S=C1NCCN1 |  | inactive
O=C(O)C(F)(F)C(F)(F)C(F)(F)C(F)(F)C(F)(F)C(F)(F)C(F)(F)F |  | inactive
Fc1ccc(Oc2ccnc3cc(Cl)cc(Cl)c23)cc1 |  | inactive
